miR-21 act = qHTS Assay for Modulators of miRNAs and/orActivators of miR-21. HeLa miR-21 FLuc reporter, luciferase, 48 h. Potency, µM (highest dose often 38.3 µM), without a hit: top-dose activity change, positive = activation, actives largely listed as activators. 340,000 tested, under 10 active;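 further: % of control where 0% means no effect; miR-21 action dims this reporter so a rising signal means less miR-21 action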
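Compounds were titrated across several concentrations (up to approximately 40 uM) and incubated 48 hours with HeLa miR-21-FLuc reporter cells (miR-21 target sequence downstream of FLuc, endogenous miR-21). Readout was firefly luciferase luminescence after lytic detection reagent.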
TCR act = Activators of T cell receptors: qHTS campaign. Potency, µM (top dose mostly 9.22 µM), for the others: at the top dose activation of IL-2 secretion, hits mostly activators. AID 504894, 2011. 330,000 tested, under 10 active. primary human leukocytes, anti-CD3, IL-2 HTRF, 48 h; further: % of control where 0% means no effect
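TCR engagement came from a-CD3 beads alone, with compounds added to primary human leukocytes for 48 hr. Secreted IL-2 bridged europium cryptate- and d2-labelled anti-IL-2 antibodies, giving FRET emission at 665nm after 320nm excitation.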
A549 tox = Nrf2 qHTS screen for inhibitors: counterscreen for cytotoxicity; A549 ARE-Fluc cells, CellTiter-Fluor viability, 18-24 h; Potency, µM (series often up to 46 µM), inactives show top-dose activity change, negative = cytotoxicity, actives largely listed as inhibitors; actives 0.16% (n = 390,000); further: potency means the concentration at half of the fitted maximal effect; on the % scale 0 is the no-effect control and ±100 the full control effect
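A549 ARE-Fluc cells in 5% FBS OPTI-MEM, 5000 cells/well, rested 2 h then exposed to compounds in concentration-response for 18-24 h at 37 °C. Viability by CellTiter-Fluor fluorescence (Ex 405/Em 525) after 30 min; luciferase luminescence (BugLite, 15 min, RT) read afterwards.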
ClpP mod = qHTS Assay for Activators of ClpP | ATP-dependent Clp protease proteolytic subunit (Bacillus subtilis (strain 168)), P80244 | purified B. subtilis ClpP, FRET peptide cleavage, 20 min | Potency, µM (series often up to 57.5 µM), without a hit: top-dose activity change, negative = active | actives 1.9% (n = 340,000); active means well fitted falling curve with a large enough effect; inconclusive means small, poorly fitted or top-dose-only effect; inactive means no such curve, though single readings can be large or run the other way; further: potency means the concentration at half of the fitted maximal effect; the source files actives as falling curves though it sought activators and does not explain the sign; nearly all actives have a fitted effect of over 65% in size
Target sequence (P80244 whole entry, looked up): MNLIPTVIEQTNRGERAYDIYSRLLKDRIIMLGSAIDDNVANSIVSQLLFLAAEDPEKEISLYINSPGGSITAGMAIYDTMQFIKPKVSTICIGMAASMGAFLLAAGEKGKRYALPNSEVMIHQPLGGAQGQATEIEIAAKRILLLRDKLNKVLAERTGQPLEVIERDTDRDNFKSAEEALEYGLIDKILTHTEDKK
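Purified B. subtilis ClpP, 10 microg/mL final in Tris/HCl pH8 with KCl, BSA, glycerol and Tween-20, cleaved an Abz/nitrotyrosine-quenched decapeptide. Fluorescence (ex 320, em 430) was read at 0 and 20 min at room temperature. Delta was normalized to 5.8 microM ADEP and DMSO/no-enzyme controls.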
Nrf2 ARE act = qHTS of Nrf2 Activators; AREc32 ARE-luciferase reporter (MCF7-derived line), luminescence, 24 h; Potency, µM (top dose mostly 46.1 µM), for the others: at the top dose activation, usual class: activators; actives 0.31% (n = 410,000); AID 624171, 2012; further: potency means the concentration at half of the fitted maximal effect; % of control where 0% means no effect; nearly all actives have a fitted effect of over 65% in size
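Reporter line AREc32 (ARE-Fluc), seeded overnight in OPTI-MEM with 5% FBS; compound pin-transferred, 24 hr at 37 deg C, 5% CO2; luminescent read-out.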
Nrf2 block = Nrf2 qHTS screen for inhibitors; A549 ARE-Fluc reporter, luciferase luminescence, 18-24 h; Potency, µM (doses to about 46 µM), without a hit: at the highest dose activity change, negative = inhibition, most hits filed as inhibitors; actives 2.1% (n = 360,000); AID 504444, 2011; further: potency means the concentration at half of the fitted maximal effect; on the % scale 0 is the no-effect control and ±100 the full control effect; nearly all actives have a fitted effect of over 60% in size
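Nrf2 function is reported as luminescence of an ARE-controlled luciferase in A549 cells. Compounds were tested at several concentrations, and a CellTiter-Fluor read on the same wells flagged cytotoxicity.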
Active calls of the source: *; [ ] = another dose, or the depositor's remark. An excerpt weighted towards active compounds, which were near 3.7% of everything screened. Unless noted, the call rests on the fitted dose curve; in most records, active means well fitted curve in the direction sought with a large enough effect; inconclusive means small, poorly fitted or top-dose-only effect, or another doubt; inactive means no such curve, though single readings can be large; an effect the other way counts as inactive or inconclusive.

For Cc1cccc(C)c1OCC(=O)N/N=C/C=C/c1ccco1 the results were miR-21 act 12%, TCR act 4%, A549 tox -5%, ClpP mod 1%, Nrf2 ARE act 1.6µM* and Nrf2 block 3%.
Screening COc1ccc(-c2ccnc3nc(-n4cccc4)nn23)cc1 returned miR-21 act -19%, A549 tox -9%, ClpP mod 28µM*, Nrf2 ARE act 1% and Nrf2 block inconclusive.
CCOc1ccc(CNC(=O)c2ccc3nc(CC)c(CC)nc3c2)cc1 was read as miR-21 act -6%, A549 tox -3%, ClpP mod -14% and Nrf2 ARE act 4%.
`COc1ccc(CNCc2c(C(=O)O)c(C)n(Cc3ccccc3C)c2C)cc1OC` gave miR-21 act -12%, A549 tox 0%, ClpP mod -1%, Nrf2 ARE act 3% and Nrf2 block 5%.
For Oc1ccc(Cl)cc1-c1cc(C(F)(F)C(F)F)nc(-c2ccccc2)n1 the results were miR-21 act 10%, TCR act 7%, A549 tox -21%, ClpP mod 0%, Nrf2 ARE act 3% and Nrf2 block inconclusive.
`CC(C)C1Cc2[nH]c(=O)c(C(=O)O)cc2CO1` (stereo unspecified) gave miR-21 act 0%, TCR act 5%, A549 tox -4%, ClpP mod 35µM*, Nrf2 ARE act 0% and Nrf2 block 11%.
Screening Cc1cccc(N2CCN(C(=O)C3CCN(S(=O)(=O)Cc4ccccc4)CC3)CC2)c1C returned miR-21 act -1%, A549 tox -3%, ClpP mod 0%, Nrf2 ARE act -1% and Nrf2 block -3%.
NNC(=O)CSc1cccc2cccnc12 was read as miR-21 act -19%, TCR act 2%[46.1 µM], A549 tox 10%, ClpP mod inconclusive, Nrf2 ARE act 3% and Nrf2 block 10%.
For COc1ccccc1N1CCN(C(=O)c2ccc3c(=O)n(Cc4ccc5c(c4)OCO5)c(=O)[nH]c3c2)CC1 the results were miR-21 act 2%, TCR act -3%, A549 tox -9%, ClpP mod -4%, Nrf2 ARE act 0% and Nrf2 block 15µM*.
CC(=O)Nc1ccc(S(=O)(=O)N2CCN(c3cc4c(cc3[N+](=O)[O-])n(C)c(=O)n4C)CC2)cc1 was read as miR-21 act 17%, A549 tox 4%, ClpP mod 0%, Nrf2 ARE act 4% and Nrf2 block 16µM*.
CCC(C(=O)NC(C)(C)C)n1c(-c2cccc(NC(C)=O)c2)nc2ccccc21 (stereo unspecified) was read as ClpP mod 4%.
`Cc1ccc(Nc2nc(C)c(CCC(C)C)c(=O)[nH]2)cc1` gave miR-21 act -8%, TCR act -9%, A549 tox -11%, ClpP mod 3%, Nrf2 ARE act -1% and Nrf2 block -28%.
Cc1oc2ncn(C)c(=O)c2c1C(=O)Nc1ccccn1 was read as miR-21 act 7%, A549 tox 2%, ClpP mod -2%, Nrf2 ARE act inconclusive and Nrf2 block 9%.
For O=S(=O)(c1ccccc1)C1(S(=O)(=O)c2ccccc2)CCCC1 the results were miR-21 act -5%, A549 tox -12%, ClpP mod -1%, Nrf2 ARE act 0% and Nrf2 block -22%.
CCCCN1C(=O)CN(C2CCCCCC2)C(=O)C1c1ccc(OC(C)C)c(OC)c1 (stereo unspecified) was read as miR-21 act -12%, A549 tox 10%, ClpP mod 0% and Nrf2 ARE act 5%.
Screening COCCC(=O)N1CCC(Oc2ccc(C(=O)NC3CCOC(C)(C)C3)cc2)CC1 (stereo unspecified) returned miR-21 act -2%, TCR act 0%, A549 tox 3%, Nrf2 ARE act 0% and Nrf2 block 13%.
Screening CCc1cccc(CC)c1NC(=O)CSc1nc2ccc(N3C(=O)C4C(C3=O)[C@H]3C=C[C@@H]4C3)cc2s1 (stereo partly specified) returned miR-21 act -1%, TCR act 0%[46.1 µM], A549 tox -10%, ClpP mod -1%, Nrf2 ARE act 0% and Nrf2 block 13µM*.
Screening O=c1n(Cc2ccccc2)c2cc(Cl)cnc2n1Cc1ccccc1 returned miR-21 act -6%, TCR act -1%, A549 tox 21%, ClpP mod 28µM*, Nrf2 ARE act 3% and Nrf2 block -5%.
CC(=O)N1CCN(c2cc(N3CCc4ccccc4C3)c(F)cc2[N+](=O)[O-])CC1 was read as miR-21 act -6%, A549 tox inconclusive, ClpP mod 0%, Nrf2 ARE act 4% and Nrf2 block 23µM*.
`Cc1cc(F)ccc1C(O)c1ncc(-c2cccc(F)c2)[nH]1` (stereo unspecified) gave ClpP mod 0% and Nrf2 ARE act 0%[9.22 µM].
`O=C(Nc1ccccc1)c1cc2ccccc2c(=O)s1` gave miR-21 act -1%, TCR act 0%[46.1 µM], A549 tox -5%, ClpP mod -2%, Nrf2 ARE act 10µM* and Nrf2 block -8%.
Cc1cc2oc(=O)c(CC(=O)O)c(C)c2c2occ(-c3ccccc3)c12 was read as miR-21 act -28%, A549 tox 11%, ClpP mod 32µM*, Nrf2 ARE act 4% and Nrf2 block inconclusive.
Screening COc1ccc(Br)cc1CN(C)CC(=O)Nc1c(Cl)ccc(C)c1Cl returned miR-21 act -10%, TCR act -6%[46.1 µM], A549 tox inconclusive, ClpP mod -2%, Nrf2 ARE act 3% and Nrf2 block 18µM*.
For O=C(COc1ccc(Cl)cc1Cl)N/N=C/c1ccc[nH]1 the results were miR-21 act -8%, TCR act 0%, A549 tox inconclusive, ClpP mod -1%, Nrf2 ARE act 9% and Nrf2 block 9.2µM*.
Screening Cc1ccccc1NC(NC(=O)c1cccs1)C(Cl)(Cl)Cl (stereo unspecified) returned miR-21 act 20%, TCR act 2%, A549 tox -13%, ClpP mod 25µM*, Nrf2 ARE act 0% and Nrf2 block inconclusive.
O=C(NCc1ccc2c(c1)OCO2)c1ccc2c(c1)C(=O)N(Cc1cccnc1)C2=O was read as miR-21 act -11%, TCR act -4%, A549 tox 2%, ClpP mod 18µM* and Nrf2 ARE act 0%.
CCCCn1c(NC(=O)c2ccc(Br)o2)c(S(=O)(=O)c2ccccc2)c2nc3ccccc3nc21 was read as miR-21 act 0%, TCR act -16%, A549 tox inconclusive, ClpP mod -20% and Nrf2 ARE act 0%.
Screening CC(C)NC(=O)C1(C)CSCC(=O)N1Cc1cccc(F)c1 (stereo unspecified) returned ClpP mod 0%.
